# Experimental data: PubChem BioAssay (NCI)
# Where “and” joins values, the source holds several entries; their conditions need not be identical. Equal values may be shown once. The panel holds about 83,000 compounds, 20% with a hit somewhere; the sample as a whole holds those more often.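 Plates (96-well) were seeded with cells, treated with compound at one concentration, and incubated for 48 hours before percent growth was determined.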 Values without a mark were called inactive. Calls of active or inactive are those of the source. The calls were made as follows: active = growth percent below 10; inactive = the rest.
# What was measured:
# Assay in all cases: NCI-60 one-dose screen, 48 h (100 = growth as untreated, 0 = no growth, -100 = all killed)
# Details in all cases: 10 µM unless noted
# [1] = test system: T-47D breast
# [2] = test system: BT-549 breast
# [3] = test system: MDA-MB-435 melanoma
# [4] = test system: SW-620 colon
# [5] = test system: MCF7 breast
# [6] = test system: HCT-116 colon
# [7] = test system: HCC-2998 colon
# [8] = test system: KM12 colon
SMILES,growth [1],growth [2],growth [3],growth [4],growth [5],growth [6],growth [7],growth [8]
Nc1nc(Nc2cccnc2)sc1C(=O)c1ccccc1F,33%,12.2%,39.2%,34.5%,9.37% (active),3.8% (active),69.5%,5.5% (active)
Cc1ccc(-c2nc([P+](c3ccccc3)(c3ccccc3)c3ccccc3)c(Nc3ccccc3)o2)cc1,8.18% (active),2.14% (active),-32.9% (active),-29.9% (active),0.233% (active),-22.2% (active),-51.5% (active),-35.1% (active)
Nc1n[nH]c2cccc(C#Cc3cccc(NC(=O)c4ccc(N5CCOCC5)c(C(F)(F)F)c4)c3)c12,-0.951% (active),14.2%,19.2%,21.5%,25.6%,2.84% (active),6.77% (active),21.4%
COc1cccc(NC(=O)c2sc3nc(C)c(C(O)c4ccccc4)cc3c2N)c1 (stereo not given),35.3%,55.6%,5.31% (active),26.5%,17.9%,8.89% (active),9.98% (active),18%
COc1ccc(S(=O)(=O)Nc2cc(Sc3cccc4cccnc34)c(O)c3ccccc23)cc1,-30.9% (active),27.7%,16.4%,-59.2% (active),-50.5% (active),-36.8% (active),38.6%,20.3%
Cc1nc(-n2[nH]c(=O)ccc2=O)sc1N=Nc1ccccc1,94%,95.7%,102%,98.1%,94.2%,97.5%,115%,108%
OB(O)c1ccsc1-c1nc2ccc3[nH]ncc3c2c2c1CCCC2,53.5%,47.1%,27%,22.7%,49.3%,26.4%,66%,38.1%
Cc1ccc(/C=C2\COc3ccc(O)c(O)c3C2=O)cc1,-7.19% (active),-13.1% (active),-24.4% (active),-32.4% (active),15.1%,-22.9% (active),9.54% (active),-19.9% (active)
O=c1cc(N/N=C/c2ccc(F)cc2)c2cc(Cl)ccc2[nH]1,68.5%,93.6%,78.6%,101%,84.6%,84.1%,85.1%,108%
CCCn1nc(C(=O)N2CCCCC2)c2c1CCC(N1CCC(c3ccncc3)CC1)C2 (stereo not given),99.5%,79.5%,102%,104%,99.6%,99.4%,109%,103%
CCNC(=O)Oc1ccc(/C(=C(/C)Cc2ccc(OC)cc2)c2ccc(OCCN(CC)CC)cc2)cc1,27.4%,80.5%,40.5%,45.2%,18.3%,30.9%,59.7%,62.2%
CCOC(=O)c1cc2c(n1Cc1cc(OC)cc(OC)c1Br)-c1nc(NC(C)=O)sc1CCC2,38.5%,92.9%,83.9%,81.3%,57.6%,78.2%,72.7%,67.6%
Cn1c(=O)c2c(nc(Nc3cc(=O)[nH]c(=O)[nH]3)n2Cc2ccccc2)n(C)c1=O,18.9%,98.2%,-73% (active),19.3%,95.5%,94.2%,107%,5.18% (active)
O/N=C(/c1ccccc1)c1ccc2c3c(cccc13)CC2,85.9% and 93.8%,84.6% and 106%,47.3% and 37.8%,91.2% and 84%,85.8% and 82.6%,83.7% and 92.1%,101% and 97.8%,86.4% and 78.4%
Cc1ccc2[nH]c(=S)[nH]c(=O)c2c1,89%,101%,101%,103%,99.8%,101%,98.2%,100%
Cc1nc2sc(C(=O)Nc3cccc4ccccc34)c(N)c2cc1C(=O)/C=C/c1ccccc1,14.5%,-31.1% (active),1.56% (active),-8.3% (active),4.27% (active),-52.8% (active),-85.4% (active),-43.7% (active)
CCOc1ccc(C(=O)Cc2ccccc2)cc1,98% and 100%,113% and 116%,106% and 102%,108% and 110%,103% and 104%,107% and 110%,106% and 98.2%,116% and 110%
C=C(CNCCO)[C@@H]1CC[C@]2(CO)CC[C@]3(C)[C@H](CC[C@@H]4[C@@]5(C)CCC(NCCc6ccc(O)cc6)C(C)(C)[C@@H]5CC[C@]43C)[C@@H]12 (stereo not given in full),-66.1% (active),-79.2% (active),-95.5% (active),-75.1% (active),-73.4% (active),-94.4% (active),-94.8% (active),-81.2% (active)
Clc1nccc2c(-c3csc(-c4c[nH]c5ccc(Br)cc45)n3)c[nH]c12,17.7%,53.2%,36.9%,-31.1% (active),23.7%,22.8%,27.8%,17.1%
CCOC(=O)CC1CSC(c2cccc(Cl)c2)=N1 (stereo not given),102%,111%,112%,108%,87.8%,97.2%,82.7%,108%
CC1(Cc2ccccc2)CC2=C(C(=O)O1)C(c1ccccc1)NC(=O)N2 (stereo not given),97%,104%,99.4%,106%,105%,86.9%,94.9%,107%
C/C=C(/C)C(=O)O[C@@H]1CC(C)(C)CC2C34OC(=O)[C@@]21CC[C@@]3(C)[C@]1(C)CCC2C(C)(C)C(=O)CC[C@]2(C)C1C[C@@H]4Cl (stereo not given in full),99.1%,108%,102%,96.7%,97.6%,86.2%,102%,104%
CCc1c2c(nc3ccc(OCc4ccc(B5OC(C)(C)C(C)(C)O5)cc4)cc13)-c1cc3c(c(=O)n1C2)COC(=O)[C@]3(O)CC,0.841% (active),28.8%,9.46% (active),15.6%,2.53% (active),2.03% (active),26.7%,0.421% (active)
Cc1ccc(-c2nc3nc(-c4ccccc4)nc(N4CCN(S(=O)(=O)c5ccccc5)CC4)c3o2)cc1,94.5%,64.5%,95.7%,92.9%,92.7%,65.2%,102%,104%
COc1c(O)c(O)cc2c3c(oc12)CC(c1ccc2c(c1)OCO2)CC3=O (stereo not given),43.8%,56.2%,39.8%,38.7%,35.5%,32.1%,92.9%,66%
COc1cccc(C2C(C#N)=C(N)Oc3cc(OCCCCCC[P+](c4ccccc4)(c4ccccc4)c4ccccc4)ccc32)c1 (stereo not given),-32.9% (active),-54.3% (active),-77.6% (active),-31.7% (active),-39.2% (active),-81% (active),-68.6% (active),-77% (active)
O=C(Nc1ccc2ccccc2c1)c1cc2ccccc2cc1O,83.3%,81.5%,103%,103%,65.9%,92.3%,107%,-36.8% (active)
O=C1C(=C(O)c2ccccc2)C(=O)c2ccccc21,103%,95.7%,103%,111%,102%,102%,109%,104%
COc1ccc2c(O)c(/C=C3\N=Nc4nc(C)ccc43)oc2c1CC1CCNCC1,89.5%,60.4%,42.7%,38.9%,67.3%,35.3%,78.1%,38.2%
CC/C(=C(/c1ccc(O)cc1)c1ccc(OCCN2CCCCCC2)cc1)c1ccc(Cl)cc1,51.9%,69.8%,81.1%,62.6%,13%,-53% (active),28.8%,38.2%
